Measured values published in ChEMBL document CHEMBL4513216, “Probing the Open Global Health Chemical Diversity Library for Multistage-Active Starting Points for Next-Generation Antimalarials” (ACS Infect Dis, 2020).
Hit rate of the full screen: of about 69,000 compounds, about 8,600 (12%) showed an effect of 50% or more. The sample as a whole holds a higher share of strong results than the screen did.

Tested on: Plasmodium berghei
Test: Screen against P. berghei liver stage (PbLuc), transformed with Luciferase, at 10uM
Assay type: functional, HepG2
Settings: tested at 10 uM

SMILES | INHIBITION [%]
COc1ccc(S(=O)(=O)NC(=O)C(C)OC)c(OC)c1 (stereo not drawn) | 33
O=C(NCc1nncn1C1CC1)c1ccccc1Oc1cccnc1 | -18.3
Cc1ccc(-c2cc(CNC(=O)N3CCC(O)CC3)on2)cc1 | -25.8
OCc1ccc(CN(CCCn2ccnc2)Cc2cccnc2)o1 | 56
O=C(NCCNc1ncccn1)N1CCCC1 | -0.113
CCCc1n[nH]c(C2CN(C(=O)c3ccc4c(c3)COC4)CCO2)n1 (stereo not drawn) | 15.5
Cc1cc(C(=O)Nc2n[nH]c(C3CC3)n2)c2c(C)noc2n1 | 6.83
COCCN(CCOC)C(=O)c1cnn(C)c1C | 90.7
Cc1ccsc1C(CNC(=O)c1cc(=O)[nH]c(=O)[nH]1)N(C)C (stereo not drawn) | -27.5
CC[C@@H]1N(Cc2ccc(OC)cc2)CCC[C@]12CCC(=O)N2CCOC | -5.31
CNCCNc1nccc(-c2cn(C)nc2C)n1 | 19.4
C[C@@H]1CN(C(=O)C2CCOCC2)C[C@]12CCN(c1cccnc1)C2=O | 18.5
Cn1ccnc1CN1CCC2(CC1)CC(NC(=O)c1ccccn1)CO2 (stereo not drawn) | 28.4
COc1ccc(OCC2CCCN(Cc3ccncc3)C2)cc1 (stereo not drawn) | 46.3
C[C@@H]1CN(C(=O)CCCN2CCOCC2)CC[C@@]1(O)C1CCC1 | 64.9
Cc1cc(-c2cnc(N3CCC(O)CC3)nc2C(C)C)on1 | 59.4
CC1CN(C(=O)Nc2cc(C(F)(F)F)c[nH]c2=O)CCO1 (stereo not drawn) | -4.12
Cc1cc(C)c2cc(CNCc3ccco3)c3nn(C)c(=O)n3c2c1 | 60.4
COc1ccc(-c2ccncc2)cc1CNC1CCCC1 | 51.7
CCn1ccnc1CN1CCN(Cc2cccnc2)CC1C (stereo not drawn) | 33.5
O=C(CCCn1cncn1)NC1(c2ccccc2)CCC1 | -21.5
CN(CCC(=O)N1CCc2sccc2C1)Cc1cnn(C)c1 | 19.2

SMILES | INHIBITION [%]
CC(C)(C)c1nnc(CN2CCOC(Cn3cncn3)C2)o1 (stereo not drawn) | 40.3
Cc1ccc(-c2cc(C(=O)NC(C)C(=O)N3CCCCC3)on2)cc1 (stereo not drawn) | -40.3
CC(C)NC(=O)N1CCN(c2ccc(Cl)nn2)C(=O)C1 | 37.5
O=C(Cn1ccc2ccccc21)Nc1cc(N2CCCC2)ncn1 | 27.5
CN(C)CCN1CCC2(CC1)CN(Cc1cccnc1)C(=O)CO2 | 41.2
Cc1ncnc2c1CCN(CC(=O)N(C)C)CC2 | 53
CC(C)c1nc(CN(C)C2CCCN(c3cccnn3)C2)no1 (stereo not drawn) | 18.2
CCn1cc(NC(=O)NC(CO)Cc2c[nH]c3ccccc23)cn1 (stereo not drawn) | 32.3
Cc1noc(C)c1CNC(=O)Nc1ccc(N2CCOC(C)C2)cc1 (stereo not drawn) | 5.94
CCC[C@H]1CN(CCS(C)(=O)=O)C[C@@H]1NC(=O)c1ccccn1 | 26.6
Cn1cc(C(O)CNC(=O)Nc2cc(F)ccc2-n2cccn2)cn1 (stereo not drawn) | 23.4
CCOCC(=O)Nc1ncn(Cc2cccc(Br)c2)n1 | 61.8
Cc1nccc(N2C[C@@H](CN3CCCC3)[C@@H](CO)C2)n1 | 13
COc1ccc2nc(CNC(=O)c3cc(C(C)C)no3)[nH]c2c1 | 73.4
CCC(CNC(=O)c1c(C)nn(C)c1OC)Oc1ccccc1 (stereo not drawn) | 73.5
CO[C@H]1C(=O)N(C)C2(CCNCC2)[C@@H]1C(=O)Nc1ccccc1 | 29
COCC(=O)N1CCC2(CCC2NS(=O)(=O)c2ccccc2)CC1 (stereo not drawn) | 64.5
CNc1ncc(-c2ccnn2C2CCN(C(C)=O)CC2)cn1 | 42.6
COc1ccc(COCC(=O)N2CCCC(n3cncn3)C2)cc1 (stereo not drawn) | -9.76
Cc1ccc(-c2nc(C3CCN(C(=O)c4ccn(C)n4)CC3)no2)cn1 | -26.7
Cc1ncccc1CNCC1COC2(CCCCC2)O1 (stereo not drawn) | 74.9
CC(C)(C)c1nc(CN2CCN(C(=O)c3cnccn3)CC2)cs1 | 20.8

SMILES | INHIBITION [%]
Cn1cnnc1C1CCCN(C(=O)COCc2ccccc2)C1 (stereo not drawn) | 45.7
CC1c2ncc(CNC(=O)C3CC3)n2CCN1Cc1cccnc1 (stereo not drawn) | -5.31
Cn1nnc(NCc2ccc(-c3ccc(Br)cc3)o2)n1 | 0.868
Cc1csc(N2CCN(C(=O)CCCNc3ncccn3)CC2)n1 | 26.4
CCC[C@@H]1CN(C(=O)c2ccccc2C(C)=O)C[C@H]1N(C)C | 8.92
CCN(CCO)C[C@@H]1CN(C(=O)c2ccc(C)s2)C[C@@H]1CO | 59.4
Cc1cc(C)n(CC2CCCN2CC(=O)Nc2cc(C(C)C)no2)n1 (stereo not drawn) | -6.44
Cn1cc(C2CCCN2C(=O)CCCOc2ccc(F)cc2)cn1 (stereo not drawn) | 0.914
CS(=O)(=O)N1C[C@H]2CC[C@@H](C1)N(C(=O)Cn1nc3ccccc3n1)C2 | 21.7
COCc1cc(N(C)Cc2cc(C(C)(C)C)n[nH]2)ncn1 | -30.5
COCc1cc(N(C)Cc2ncnn2C)nc(C(C)(C)C)n1 | 50.8
O=C(NC1CCCN(c2ccccc2Cl)C1)c1ccc(=O)[nH]n1 (stereo not drawn) | 28.7
COc1cccc(CNC(=O)c2nc3c(o2)CN(C(=O)N(C)C)C3)c1 | 48.2
Cc1ccc(-c2cn[nH]c2C2CCCN(c3ccnc(C)n3)C2)cc1 (stereo not drawn) | 65.3
O=C(NCCO)Nc1c(F)cc(F)cc1-c1ccccc1 | 33
CS(=O)(=O)NCc1cccc(COC2CCCCC2)c1 | 9.63
CC(C)C(=O)N1CCCC2(C1)CN(c1nncs1)CCO2 (stereo not drawn) | 30.3
COCCN1CCC(CNc2nccc(-c3cnn(C)c3)n2)CC1 | 13.3
O=C1NCCCCC1Sc1ccc(F)c(F)c1 (stereo not drawn) | 25.2
O=C(Cc1ccc2c(c1)OCCO2)N1CCN(c2cnccn2)CC1 | -5.25
Cc1cc(=O)n(CC(=O)NCCC(C)C)c(-c2cccc(Cl)c2)n1 | 48.5
CN(C)c1ncccc1CNC(=O)N1CCCC1c1ccsc1 (stereo not drawn) | -0.847

SMILES | INHIBITION [%]
O=C(Nc1ccccc1)C1CN(CC2CC2)CC12CCOCC2 (stereo not drawn) | 4.2
Cc1cnccc1N1CCN(C(=O)CCCN2CCCCC2)CC1 | 21.7
CC(O)Cc1cn(CC2CCN(c3nccc4occc34)CC2)nn1 (stereo not drawn) | 11.8
O=C1[C@H]2CN(Cc3ccoc3)C[C@H]2CN1Cc1ccncc1 | 45.1
CCOc1ccc(C#N)cc1NCC(=O)NC(=O)NC | 2.3
N#CCCN(CC1CCCO1)C(=O)c1ccsc1 (stereo not drawn) | 57.9
COCc1noc(CN2C[C@H](C3CC3)[C@@H](N(C)C)C2)n1 | 17.1
CC(=O)N[C@@H]1CN(C(=O)c2cc3ccccc3[nH]2)C[C@H]1c1ccc(C)o1 | 61.2
CN(C)Cc1nn(C)c2c1CCN(C(=O)CC1CC1)C2 | -4.99
CCCN(CCc1ccccn1)C(=O)Cn1cnnn1 | -17.8
c1ccc(-c2nc(CN3CCOC(Cn4cncn4)C3)cs2)cc1 (stereo not drawn) | 18.2
O=C(CN1CC(c2nc(C3CC3)no2)C1)N1CCOCC1 | 29.7
CCc1nnc(CN(CC)C(=O)C2CCC(=O)N(C3CCCC3)C2)o1 (stereo not drawn) | 15.3
Cc1cc(C(=O)NC2(c3ccc(Br)cc3)CC2)n(C)n1 | 47
Cc1nc2c(c(NCc3ccccc3)n1)CCN(C(=O)NC(C)C)CC2 | 66.1
CC(C)NC(=O)[C@]12COC[C@H]1CN(Cc1cnn(C)c1)C2 | -1.36
CC(Nc1cnn(C)c(=O)c1Cl)c1ccc(F)c(F)c1 (stereo not drawn) | 68.9
CN(Cc1cc2c(cc1OC(F)F)OCO2)Cc1nccn1C | 43.6
c1cc(OCc2ccc3c(c2)OCO3)ccc1CNC1CC1 | 73.4
CCCn1ncc2c(C(=O)NC(C)Cn3cccn3)cc(C3CC3)nc21 (stereo not drawn) | -24.1
Cn1cc(C2=CCN(CCCC(=O)Nc3ccc(C#N)cc3)CC2)cn1 | 50.4
Cc1cccc(NC(=O)[C@@H]2CCCN2Cc2nnc(C(C)C)n2C)n1 | 24.3

SMILES | INHIBITION [%]
CN1CCO[C@@H]2CN(C(=O)c3ccc4[nH]ccc4c3)CC[C@@H]2C1 | 43
CC(C)CN(C)c1ccc(C(=O)N2CCCC2c2cnn(C)c2)cn1 (stereo not drawn) | 52.1
CCC1C=CCN1C(=O)c1cc(COc2ccccc2OC)[nH]n1 (stereo not drawn) | -2.39
Cc1cc(C(F)(F)F)cc(N2C[C@@H](CN(C)CCO)[C@@H](CO)C2)n1 | 0.348
N#Cc1ccccc1CN1CCCC(c2nccn2CC2CC2)C1 (stereo not drawn) | 33.4
CC1CN(Cc2ccc(-n3cccn3)cc2)CCO1 (stereo not drawn) | -15.5
COCC(=O)NCCCn1nc2ccccn2c1=O | 19.7
Cc1cccc(CN2CCCC2c2cccc(CCC(=O)O)n2)c1 (stereo not drawn) | 51.5
CCc1nnc(CN2CCCC(Cn3nc(C)nc3C)C2)o1 (stereo not drawn) | 44.9
CCN1C[C@@H]2CN(C(=O)C3CC=CC3)C[C@@H]2C1=O | 15.7
CS(=O)(=O)CCC(=O)Nc1cc(Cl)c(Cl)cn1 | 35.2
Cn1c(-c2ccccc2Cl)nc2cc(C(=O)NCCOCCO)cnc21 | -50.7
c1cc(CN2CCCCC2c2ccc(Nc3cnccn3)nc2)ccn1 (stereo not drawn) | 43.1
Cn1cc(N2C(=O)CC[C@@H]3[C@H]2CCN3Cc2nccs2)cn1 | 22.4
Cc1cccc(NC(=O)c2sccc2C)n1 | -52.1
CCCOc1ccc(CNCCn2cccn2)cc1 | 30.5
COc1ccc2c(c1)OCC(Cc1ccc(CN)cn1)C2 (stereo not drawn) | -45.5
O=C(NCC(O)Cc1ccccc1)c1ccc2[nH]c(=O)[nH]c2c1 (stereo not drawn) | 43.9
Cc1cccc(CN2CCO[C@H]3[C@H](Oc4ccccn4)CC[C@@H]32)n1 | -49.6
COc1cccc(CN2CCC3(CCN(C(=O)[C@H]4CCCO4)CC3)C2)c1 | 43.2
